Compound activity from PubChem BioAssay.
DT40 TDP1 no CPT = qHTS for Inhibitors of human tyrosyl-DNA phosphodiesterase 1 (TDP1): qHTS in cells in absence of CPT | DT40 Tdp1-/- hTDP1 cells, no CPT, ATP luminescence, 48 h | Potency, µM (doses to about 46.2 µM), for the others: top-dose activity change, negative = growth inhibition, hits mostly inhibitors | 420,000 tested, 15% active; also: % is scaled to controls: 0 for no effect and ±100 for the full control effect; nearly all actives have a fitted effect of over 55% in size
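Camptothecin absent (DMSO only). Human TDP1-complemented DT40 knockout cells, 400 cells/well, 37 °C for minimum 48 hr; ATP measured via CellTiter-Glo, 30 min dark incubation, luminescence.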
TGFb inhibitor = inhibitors of TGF-b signaling. HepG2 CAGA-GFP TGF-b/SMAD3 reporter, GFP fluorescence, 18 h; TGF-beta stimulated, 500 pg/mL final. Potency, µM (doses to about 46.1 µM), for the others: at the top dose activity, negative = inhibition, usual class: inhibitors. 410,000 tested, 1.2% active; also: % is scaled to controls: 0 for no effect and ±100 for the full control effect; nearly all actives have a fitted effect of over 65% in size
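Inhibition was scored as loss of TGF-beta-induced (500 pg/mL final, 18 hours, 37 degrees C) GFP in HEPG2 cells carrying a CAGA-GFP reporter, in DMEM with 1% FBS. Well GFP was summed per cell; Activity was normalised to unstimulated and stimulated DMSO wells, then concentration-response fitting.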
ATXN2 expr inh = reduces ATXN2 reporter expression in HEK-293 cells; HEK-293 ATXN2-luciferase reporter, luminescence, 24 h; Potency, µM (highest dose often 57 µM), for the others: at the top dose activity change, negative = inhibition, hits mostly inhibitors; 360,000 tested, 0.72% active; also: % is scaled to controls: 0 for no effect and ±100 for the full control effect; nearly all actives have a fitted effect of over 55% in size
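ATXN2-luciferase reporter cells (luciferase flanked by upstream and downstream ATXN2 gene portions) were treated 24 h at 37 °C with compounds at up to 57 uM. SteadyGlo luminescence gave expression; GF-AFC fluorescence gave viability.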
HepG2 tox = HepG2 cytotoxicity, counter-screen for TGF-b inhibitors; 410,000 tested, 0.76% active; AID 588856; HepG2 CAGA-GFP viability, ATP luminescence, 18 h; Potency, µM (top dose mostly 46.1 µM), inactives show top-dose activity change, negative = cytotoxicity, actives largely listed as cytotoxic
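HepG2 CAGA-GFP cells (1000/well, DMEM with 1% FBS) received compound, then TGF-beta at 500 pg/mL final, and were incubated 18 hours at 37 degrees C. Viability was read by CellTiter-Glo luminescence. Media-only wells were set as complete cell-killing and DMSO as no toxicity.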
S2 tox = cell viability loss in ATXN counter-screen | S2 cells (HEK-293 line with an ATXN2-luciferase reporter) viability, CellTiter-Fluor protease fluorescence, 24 h | Potency, µM (top dose mostly 56.7 µM), most hits filed as cytotoxic | 400,000 tested, 0.49% active; also: nearly all actives have a fitted effect of over 40% in size
DT40 TDP1 CPT = DT40-hTDP1 cell growth loss with CPT. 420,000 tested, 12% active. chicken DT40 Tdp1-/-;hTDP1 cells + 20 nM CPT, ATP luminescence, 48 h. Potency, µM (titrated, usually from 46.2 µM), for the others: at the highest dose activity change, negative = growth inhibition, most hits filed as inhibitors; also: % is scaled to controls: 0 for no effect and ±100 for the full control effect; nearly all actives have a fitted effect of over 55% in size
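Chicken DT40 Tdp1-/- cells complemented with human TDP1, 400 cells/well, exposed to compounds plus 20 nM camptothecin for at least 48 h at 37 C; viability read as ATP content by CellTiter-Glo luminescence.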
An asterisk follows results filed as active; i = inactive; ? = inconclusive; / = no result shown; [ ] = another dose, or the depositor's remark. The list is not random: actives were taken first. Their share in the collection is about 17%. Calls follow the shape of the dose curve; as a rule, active = well fitted curve in the direction sought with a large enough effect; inconclusive = small, poorly fitted or top-dose-only effect, or another doubt; inactive = no such curve, though single readings can be large; an effect the other way counts as inactive or inconclusive. Potency is read from the fitted curve at half-maximal effect.

SMILES | DT40 TDP1 no CPT | TGFb inhibitor | ATXN2 expr inh | HepG2 tox | S2 tox | DT40 TDP1 CPT
Cc1noc(-c2ccc(-c3noc(-c4ccc([N+](=O)[O-])c(C)c4)n3)cc2)n1 | -2% | -1% | 1% | 17% | i | -5%
O=c1c2cccnc2n(Cc2ccccc2F)c(=O)n1Cc1ccccc1Cl | -27% | -4% | 3% | 9% | i | -9%
Cc1cccc(CNc2nc(-c3ccc4c(c3)OCO4)nc3ccccc23)c1 | 23µM* | / | / | / | / | ?
CCOc1ccccc1-c1cc(C(=O)Nc2ccc(C(=O)O)cc2)c2ccccc2n1 | -28% | 0% | -4% | -6% | i | ?
Cn1c(Cl)nc2c1c(=O)n(Cc1cccc(Br)c1)c(=O)n2C | ? | 28% | 0% | -2% | i | ?
FC(F)(F)c1ccccc1-c1ccc2ncnc(NC3CC3)c2c1 | 21µM* | / | / | / | / | 23µM*
Cc1cccc(-c2nc(SCC(=O)Nc3ccc4c(c3)OCCO4)c(-c3ccccc3)[nH]2)c1 | 21µM* | ? | -33% | -25% | ? | ?
Cn1cc(-c2[nH]c3cc(NC(=O)[C@H](N)C4CCCCC4)cc4c3c2C=NNC4=O)cn1 | / | / | 1.1µM* | / | / | /
COc1cc(NC(=O)NC(C)c2c(-n3cccc3)sc3c2CCN(C)C3)cc(OC)c1 (centres undefined) | 23µM* | ? | -31% | -27% | ? | 23µM*
CCc1ccc(C(=O)COC(=O)CNC(=O)C2CCCCC2)cc1 | -4% | 17% | 5% | -2% | i | 0%
O=c1[nH]c(CN2CCN(c3ccc(O)cc3)CC2)nc2scc(-c3ccc(Cl)cc3)c12 | 4.6µM* | ? | / | 1% | i | 3.7µM*
CCCNC(=O)c1ccc(Cn2c(=O)c3cccn3c3cccnc32)cc1 | 7% | 20% | / | -5% | / | 3%
CCS(=O)(=O)N1Cc2ccccc2CC1C(=O)Nc1nc2c(C)cccc2s1 (centres undefined) | 26µM* | 0% | 21% | -12% | i | -25%
COc1ccc(CN2CCN(c3cccc(C)c3C)CC2)cc1OC | 16% | -16% | / | -4% | / | -9%
Cc1cccc(NC(=O)c2oc3ccc(S(=O)(=O)N4CCC5(CC4)OCCO5)cc3c2C)c1C | 18µM* | -16% | / | -15% | / | 16µM*
COC(=O)c1cn(CC(=O)Nc2ccc(F)cc2)c2ccccc12 | ? | -5% | -14% | -7% | i | -22%
COc1c(O[C@@H]2O[C@H](CO)[C@@H](O)[C@H](O)[C@H]2O)cc2c(c1OC)-c1ccc(SC)c(=O)cc1C(NC(C)=O)CC2 (some centres undefined) | 5% | -1% | 15% | -3% | i | 8%
CN(C)c1ccc(/C=C/c2c(F)cnc3ccccc23)cc1 | 3.2µM* | ? | / | -51% | / | 7.9µM*
O=C1C2=C(c3ccccc31)[N+](=O)[C@@H]1CCCC[C@@H]1N2[O-] | ? | -14% | 10% | -15% | ? | ?
Cc1ccc(Cn2c(SCc3ccc(C(=O)N4CCCCC4)cc3)nc3ccncc32)cc1 | 8.2µM* | 11µM* | / | -33% | / | 18µM*
O=C(NC(=S)Nc1cccc(Cl)c1N1CCCCC1)c1ccc2c(c1)OCCO2 | ? | ? | -15% | 1% | i | 3.3µM*
COC(=O)c1ccc(NC(=O)c2cc(-c3ccncc3)nc3ccccc23)cc1 | ? | -9% | ? | -19% | ? | ?
Cc1ccc(CN(CC2CCCO2)C(=O)CN2C(=O)C(C(C)C)Oc3ccccc32)o1 (centres undefined) | ? | -8% | -13% | -17% | i | 26µM*
COc1ccc2oc(=O)c(C(=O)C[n+]3cccc(C)c3)cc2c1 | -5% | -10% | -1% | -16% | i | -3%
c1cncc(CNc2ncncc2-c2ccc3c(c2)OCO3)c1 | 10µM* | / | / | / | / | 6.5µM*
SMILES | DT40 TDP1 no CPT | TGFb inhibitor | ATXN2 expr inh | HepG2 tox | S2 tox | DT40 TDP1 CPT
Cc1cccc2cc(/C=N/NC(=O)c3ccccc3O)c(Cl)nc12 | ? | 10µM* | -22% | -32% | ? | 18µM*
O=C(Nc1cccc(S(=O)(=O)N2CCOCC2)c1)C1CC(=O)N(c2ccc3c(c2)OCCO3)C1 (centres undefined) | -2% | 1% | / | 13% | i | -4%
c1cc2c(cc1C1=NNC(=NC3CC3)SC1)OCCO2 | 16µM* | ? | / | -78% | ? | 21µM*
O=[N+]([O-])c1cccc(Oc2cnccn2)c1 | -11% | 2% | 0% | -1% | i | -23%
O=C(Nc1cccc(-c2cn3ccccc3n2)c1)c1cnccn1 | ? | 5% | 16% | 1% | i | ?
CCc1ccc([C@H]2C(C(=O)O)=C[C@@H](CC)N2S(=O)(=O)c2ccc(C)cc2)cc1 | ? | -9% | -8% | -26% | i | -17%
O=C(NCCC1=CCCCC1)c1cnccn1 | -24% | -2% | 30% | -6% | i | -12%
CCOC(=O)c1sc2nc(CC(=O)OC)nc(NCc3ccc(Cl)cc3)c2c1C | 5.8µM* | 3% | -21% | 1% | i | 4.1µM*
CCC(=O)N1c2ccccc2CC1C(=O)NCCN1CCN(c2cc(Cl)ccc2C)CC1 (centres undefined) | ? | -14% | -8% | -32% | i | 21µM*
CCCCCCCCN1C(=O)[C@H](CC(=O)N2CCSCC2)C[C@@]2(C(=O)OCC)CCCC=C12 | 21µM* | / | ? | / | ? | 21µM*
Cc1ccc(C)c(NC(=O)c2ccc(CN3CC(=O)N4CCCCC4C3=O)cc2)c1 (centres undefined) | 16µM* | -17% | / | 6% | / | 16µM*
Clc1cccc(-c2nnc(-c3ccccc3)o2)c1 | 23µM* | -31% | 44% | -15% | i | 16µM*
c1ccc(-c2nc3nc4ccccc4nc3n2Cc2ccco2)cc1 | 22µM* | 5% | 36% | -17% | i | ?
O=C(NC1CCCCC1)C(c1ccc2ncccc2c1)N(Cc1ccccc1)C(=O)c1cccs1 (centres undefined) | 18µM* | -25% | -15% | -4% | ? | ?
